In the first assay the target is SHOC2. The experiment in a line: pooled miR-30 sensor sort-seq; sequence = guide strand. The note with it: shRNA.
With TTGTGAGCTACATCCAGCGTAA, the sensor-assay potency score (higher = more potent) worked out at 0.0478.

With TTACTTAATACTTTTGCTCTGG, the sensor-assay potency score (higher = more potent) turned out to be 0.139.

As for TGAATTTTCACTTAGAGCCAGT, the sensor-assay potency score (higher = more potent) was -0.612.

As to TTGATCGTATTGTCAACTGAAA, the sensor-assay potency score (higher = more potent) was -1.19.

TTGATTGTGAGCTACATCCAGC gave a sensor-assay potency score (higher = more potent) of -0.412.

For the sequence TTCTCTTCTAGATCCAACTCTC, the sensor-assay potency score (higher = more potent) is -0.213.

TTTGATCGTATTGTCAACTGAA yielded a sensor-assay potency score (higher = more potent) of 0.487.

As to TTTGTTCTCTTCTAGATCCAAC, the sensor-assay potency score (higher = more potent) is -0.823.

In turn, TCCAACTCTCTTAACTTCCTAA came in with a sensor-assay potency score (higher = more potent) of -0.798.

On to TATATCTAACTATACTACCTCT, for which the sensor-assay potency score (higher = more potent) is -0.42.

Sequence TATGTGTATAGATCTCTTGGAT came in with a sensor-assay potency score (higher = more potent) of -0.313.

Take TATCTAACTATACTACCTCTGT: the sensor-assay potency score (higher = more potent) was -0.264.

The target in another assay is SHOX2. The assay is described as above. The conditions noted are these: shRNA.
With TCCAGGGTGAAATTGGTCCGAC, the sensor-assay potency score (higher = more potent) was -1.19.

TTCTATGCAAGAGTCCATCGTT: the sensor-assay potency score (higher = more potent) was determined as 0.114.

On to TTCTACATTTAGCTCTTCGATT, for which the sensor-assay potency score (higher = more potent) was -0.898.

In turn, TTTGAAACCAAACCTGCACTCG registered a sensor-assay potency score (higher = more potent) of -0.285.

TACATTTAGCTCTTCGATTTTG: the sensor-assay potency score (higher = more potent) was -1.22.

For TTCTTGCTGGTGGTCTTGGCGG, the sensor-assay potency score (higher = more potent) was -1.37.

Take TTTTCTTGTTTTCTACATTTAG: the sensor-assay potency score (higher = more potent) was -1.51.

Sequence TATGAGAACACCTTTATGGAGT registered a sensor-assay potency score (higher = more potent) of -0.114.

TTGCGATCTTTCAGCTCCGGGG returned a sensor-assay potency score (higher = more potent) of -1.14.

For TTTATGGAGTTGATTTTCTTGT, the sensor-assay potency score (higher = more potent) was -0.402.

Take TTTGCGATCTTTCAGCTCCGGG: the sensor-assay potency score (higher = more potent) is -1.2.

The sequence TTTCTACATTTAGCTCTTCGAT had a sensor-assay potency score (higher = more potent) of -1.28.

The target of another assay is SHROOM4. Described as above. The conditions noted are these: shRNA.
Regarding TTTCATCTTGACAAAGTGCTGG, the sensor-assay potency score (higher = more potent) was determined as 0.237.

Regarding TATCAGTACCAACTTCTCCTGG, the sensor-assay potency score (higher = more potent) is -0.376.

In the case of TTTGCTTGCAAAACATTCTGAG, the sensor-assay potency score (higher = more potent) came out at 0.464.

As to TTTCTGAACTGAAATACTGGGG, the sensor-assay potency score (higher = more potent) is -0.0667.

In the case of TAGTGGTTGAAGAACAGTCCGT, the sensor-assay potency score (higher = more potent) is -0.287.

In turn, TTGAAGAACAGTCCGTGGCTTG showed a sensor-assay potency score (higher = more potent) of -0.301.

TTGCTTGCAAAACATTCTGAGT gave a sensor-assay potency score (higher = more potent) of -1.21.

Take TAGCTTGACAAGTCCAGTGCTG: the sensor-assay potency score (higher = more potent) was -0.0975.

As to TTCATCTTGACAAAGTGCTGGT, the sensor-assay potency score (higher = more potent) turned out to be 0.618.

Regarding TTATTCGTCCCTCTAAGCCTGT, the sensor-assay potency score (higher = more potent) was -0.267.

In turn, TTGAAGAGCTTGTCTCTGGGGC registered a sensor-assay potency score (higher = more potent) of 0.543.

As to TAGAGCTCCTTGAACACTGCAG, the sensor-assay potency score (higher = more potent) was determined as 0.417.

The target in the next assay is SIAE. The description is as above. The conditions noted are these: shRNA.
As to TAATCCATCAGTAAACTGCATT, the sensor-assay potency score (higher = more potent) is -1.07.

Sequence TACAGAGCCAGACATCTCCAAA came in with a sensor-assay potency score (higher = more potent) of -1.12.

In turn, TTTCACACTGGTCACTTTCTTC returned a sensor-assay potency score (higher = more potent) of -0.603.

These data come from the OligoGym collection.
Note: reference of the scale not given here.
